About 83,000 compounds went through this panel and 20% of them were active in at least one assay; those are over-represented in the sample as a whole.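 Values shown are percent growth following 48 h exposure of cells in 96-well plates to a single concentration of compound; below 10 was considered active.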 The source made the active and inactive calls.
Experiments:
Assay in all cases: NCI-60 one-dose screen, 48 h (100 = growth as untreated, 0 = no growth, -100 = all killed)
Conditions in all cases: 10 µM unless noted
MOLT-4 leukemia = system: MOLT-4 leukemia
SR leukemia = system: SR leukemia
RPMI-8226 leukemia = system: RPMI-8226 leukemia
OVCAR-8 ovarian = system: OVCAR-8 ovarian
OVCAR-5 ovarian = system: OVCAR-5 ovarian
OVCAR-4 ovarian = system: OVCAR-4 ovarian
SK-OV-3 ovarian = system: SK-OV-3 ovarian
IGROV1 ovarian = system: IGROV1 ovarian
OVCAR-3 ovarian = system: OVCAR-3 ovarian
HS 578T breast = system: HS 578T breast

Measured: growth

COC(=O)[C@@H](C)C[C@H](Cc1cn(C)c2ccccc12)NC(=O)c1csc([C@@H](C[C@H](C(C)C)N(C)C(=O)[C@@H](NC(=O)[C@H]2CCCCN2C)C(C)C)OC(C)=O)n1
active: OVCAR-3 ovarian -11%
inactive: MOLT-4 leukemia 12.8% | SR leukemia 13.2% | RPMI-8226 leukemia 10.5% | OVCAR-8 ovarian 30.1% | OVCAR-5 ovarian 48.7% | OVCAR-4 ovarian 50.5% | SK-OV-3 ovarian 26.8% | IGROV1 ovarian 26.3% | HS 578T breast 22.7%

O=C1CCC2(O)[C@@H]3Cc4ccc(O)c5c4[C@]2(CCN3Cc2ccoc2)C1O5 (stereo not given in full)
inactive: MOLT-4 leukemia 101% | SR leukemia 95.4% | RPMI-8226 leukemia 101% | OVCAR-8 ovarian 102% | OVCAR-5 ovarian 98.7% | OVCAR-4 ovarian 105% | SK-OV-3 ovarian 105% | IGROV1 ovarian 112% | OVCAR-3 ovarian 107% | HS 578T breast 105%

OCc1ccc2c(c1)OCO2
inactive: MOLT-4 leukemia 91.9% | SR leukemia 95.5% | RPMI-8226 leukemia 102% | OVCAR-8 ovarian 95.7% | OVCAR-5 ovarian 97% | OVCAR-4 ovarian 101% | SK-OV-3 ovarian 95.6% | IGROV1 ovarian 106% | OVCAR-3 ovarian 107% | HS 578T breast 97.1%

CCOC(=O)[C@@H](C)C[C@H](Cc1ccccc1)NC(=O)c1csc([C@@H](C[C@H](C(C)C)N(C)C(=O)[C@@H](NC(=O)[C@H]2C[C@H](O)CCN2C)C(C)C)OC(C)=O)n1
inactive: MOLT-4 leukemia 11.9% | OVCAR-8 ovarian 14.8% | OVCAR-5 ovarian 41.8% | OVCAR-4 ovarian 35.2% | IGROV1 ovarian 20.3% | HS 578T breast 19.4%
active: SR leukemia 5.63% | RPMI-8226 leukemia 5.82% | SK-OV-3 ovarian 7.61% | OVCAR-3 ovarian 5.22%

O=C1CNC(c2ccccc2)c2cc(Cl)ccc2N1 (stereo not given)
inactive: MOLT-4 leukemia 93.5% | SR leukemia 88.8% | RPMI-8226 leukemia 109% | OVCAR-8 ovarian 99.7% | OVCAR-5 ovarian 113% | OVCAR-4 ovarian 112% | SK-OV-3 ovarian 98.2% | IGROV1 ovarian 100% | OVCAR-3 ovarian 98% | HS 578T breast 109%

O=C1C2C(C(=O)[N]1[Hg][c]1cccs1)C1(Cl)C(Cl)=C(Cl)C2(Cl)C1(Cl)Cl (stereo not given)
active: MOLT-4 leukemia 3.08% | SR leukemia 1.72% | RPMI-8226 leukemia -11.4% | IGROV1 ovarian 0.499% | OVCAR-3 ovarian -91.1%
inactive: OVCAR-8 ovarian 11.9% | OVCAR-5 ovarian 13.7% | OVCAR-4 ovarian 37.3% | SK-OV-3 ovarian 102% | HS 578T breast 42%

CCC(C)(C)[C@H](NC(=O)[C@H]1CCCCN1C)C(=O)N(C)[C@H](C[C@@H](OC(C)=O)c1nc(C(=O)N[C@@H](Cc2ccccc2)C[C@H](C)C(=O)O)cs1)C(C)C
active: SR leukemia 6.11% | RPMI-8226 leukemia 7.76% | OVCAR-3 ovarian 5.97%
inactive: MOLT-4 leukemia 15.5% | OVCAR-8 ovarian 14.2% | OVCAR-5 ovarian 42.5% | OVCAR-4 ovarian 40.4% | SK-OV-3 ovarian 38.1% | IGROV1 ovarian 17.5% | HS 578T breast 13.3%

O=C1C(N2CC2)=C(N2CC2)C(=O)C(N2CC2)=C1N1CC1
inactive: MOLT-4 leukemia 32.9% | RPMI-8226 leukemia 37.7% | OVCAR-4 ovarian 51.7% | HS 578T breast 14.3%
active: SR leukemia 2.9% | OVCAR-8 ovarian 0.671% | OVCAR-5 ovarian -60.6% | SK-OV-3 ovarian -30.6% | IGROV1 ovarian -23.5% | OVCAR-3 ovarian 4.7%

Clc1ccc(CO/N=C(\Cn2ccnc2)c2ccc(Cl)cc2Cl)c(Cl)c1
inactive: OVCAR-5 ovarian 15.8% | OVCAR-4 ovarian 20.7% | SK-OV-3 ovarian 101%
active: MOLT-4 leukemia -4.84% | SR leukemia -13.7% | RPMI-8226 leukemia -3.32% | OVCAR-8 ovarian 9.94% | IGROV1 ovarian 6.54% | OVCAR-3 ovarian -60.1% | HS 578T breast -4.93%

C[C@]12CC[C@@H]3c4ccc(Oc5nc(N6CC6)nc(N6CC6)n5)cc4CC[C@H]3[C@@H]1CCC2=O
active: MOLT-4 leukemia -25.2% | SR leukemia -5.09% | RPMI-8226 leukemia 0.429%
inactive: OVCAR-8 ovarian 36.4% | OVCAR-5 ovarian 101% | OVCAR-4 ovarian 31.6% | SK-OV-3 ovarian 36.1% | IGROV1 ovarian 27.8% | OVCAR-3 ovarian 15.6% | HS 578T breast 45.4%

Clc1cc(N2CC2)nc(N2CC2)n1
inactive: MOLT-4 leukemia 46.6% | SR leukemia 34.7% | RPMI-8226 leukemia 80.4% | OVCAR-8 ovarian 64.5% | OVCAR-5 ovarian 102% | OVCAR-4 ovarian 95.2% | SK-OV-3 ovarian 71% | IGROV1 ovarian 109% | OVCAR-3 ovarian 107% | HS 578T breast 115%

Oc1c(O)c(Cl)c(Cl)c(Cl)c1Cl
inactive: MOLT-4 leukemia 31.1% | SR leukemia 24.3% | RPMI-8226 leukemia 25.1% | OVCAR-5 ovarian 77.7% | OVCAR-4 ovarian 15.8% | SK-OV-3 ovarian 64% | HS 578T breast 34.8%
active: OVCAR-8 ovarian -4.12% | IGROV1 ovarian -33.3% | OVCAR-3 ovarian -11.7%

COc1ccc(-n2c(C)nc3cc(OC)c(OC)cc3c2=O)cc1OC
inactive: MOLT-4 leukemia 97.2% | SR leukemia 95.5% | RPMI-8226 leukemia 104% | OVCAR-8 ovarian 102% | OVCAR-5 ovarian 104% | OVCAR-4 ovarian 101% | SK-OV-3 ovarian 102% | IGROV1 ovarian 102% | OVCAR-3 ovarian 106% | HS 578T breast 101%
